# Results taken from PubChem BioAssay (NCATS).
# A number with no mark means an inactive call. Calls come from the whole dose curve; as a rule, active = well fitted curve in the direction sought with a large enough effect; inconclusive = small, poorly fitted or top-dose-only effect, or another doubt; inactive = no such curve, though single readings can be large or run the other way.
# Biological target: Hexokinase-4 (Homo sapiens) + Glucokinase regulatory protein (Homo sapiens) (UniProt P35557+Q14397)
# Assay: qHTS assay for inhibitors of recombinant human GCK-GKRP interaction: Diaphorase-coupled assay (AID 743205)
# Conditions: G6PDH/diaphorase resorufin fluorescence; series mostly up to 57.5 µM; activity change, positive = activation: at the top concentration
# Description: Glucokinase (GCK) is a glucose sensor in hepatocytes and pancreatic beta-cells. Hepatic GCK is regulated by glucokinase regulatory protein (GKRP), which is predominantly localized to the liver. GKRP binds to GCK inhibiting its activity in the fasting state while in the presence of glucose the GKRP is displaced. There is an additional layer of regulation by fructose 1-phosphate and fructose 6-phosphate, which inhibit and enhance the GCK-GKRP interaction, respectively. GCK plays a role in glucose homeostasis and there is an interest in the development of strategies to activate GCK to lower blood glucose levels in type 2 diabetes. To date the majority of effort has focused on direct activation of GCK and the assays developed herein look to activate GCK by inhibiting its binding to GKRP. A compound that inhibits the interaction of GCK with GKRP could be important for the treatment of diabetes and can also be used as a tool compound to further elucidate GCK-GKRP biology. To that end, we have developed a sensitive HTS biochemical assay where in GCK activity is coupled to G6PDH and Diaphorase to interrogate the GCK-GKRP interaction. This assay was screened against a small compound library to look for modulators of activity.
# 2 uL of substrate (columns 1-48) are dispensed into Greiner, black solid-bottom 1536-well assay plates. Compounds (23 nL) are then transferred via Kalypsys pin tool equipped with 1536-pin array (10 nL slotted pins, V&P Scientific, San Diego, CA). The library compounds are in columns 5-48 and columns 1-4 serve as controls with DMSO in columns 1 and 3 and 26 mM 1:1.5 fold serial of gluckokinase activator (GKA-EMD) in column 2 and 26 mM of the glucokinase activator (GKA-EMD) in column 4. Following addition of compound and a 20 minute incubation, 1 uL of enzyme mix (GST-GCK, FLAG-GKRP and diaphorase) is added to columns 1, 2, 4-48 and 1 uL of no enzyme mix (FLAG-GKRP and diaphorase) is added to column 3 and the fluorescent product resorufin generated from resazurin was monitored on a Viewlux (PerkinElmer, Shelton, CT, USA) with excitation at 525 nm and emission at 590 nm in kinetic mode where the plate was read every minute for 30 minutes. The final concentration of reagents in the reaction are 25 mM Hepes pH 7.6, 25 mM KCl, 2 mM MgCl2, 1.4 mM 2-mercaptoethanol, 0.025% BSA, 0.01% Tween-20, 0.15 mM NADP+, 5 mM glucose, 0.4 mM ATP, 4 U/ml G6PDH, 0.1 mM resazurin, 10 nM GST-GCK, 10 nM FLAG-GKRP, diaphorase (0.1 mg/mL). Data are normalized to DMSO-treated control columns with (maximum signal) and without (minimum signal) enzyme.
# Chain of Hexokinase-4 (Homo sapiens) + Glucokinase regulatory protein (Homo sapiens) (P35557 whole entry, looked up): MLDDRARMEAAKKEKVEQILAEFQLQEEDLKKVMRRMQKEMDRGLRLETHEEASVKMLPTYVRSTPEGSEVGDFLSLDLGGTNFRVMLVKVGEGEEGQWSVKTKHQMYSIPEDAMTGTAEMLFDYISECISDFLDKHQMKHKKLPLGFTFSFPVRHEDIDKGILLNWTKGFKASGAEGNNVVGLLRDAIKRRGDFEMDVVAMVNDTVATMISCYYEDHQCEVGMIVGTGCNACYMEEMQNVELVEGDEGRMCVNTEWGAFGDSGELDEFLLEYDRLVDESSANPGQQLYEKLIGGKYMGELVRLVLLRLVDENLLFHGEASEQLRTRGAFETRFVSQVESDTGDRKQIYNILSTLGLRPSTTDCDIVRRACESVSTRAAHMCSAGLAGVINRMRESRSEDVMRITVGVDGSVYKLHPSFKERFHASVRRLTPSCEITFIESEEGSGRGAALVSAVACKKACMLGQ
# Chain of Hexokinase-4 (Homo sapiens) + Glucokinase regulatory protein (Homo sapiens) (Q14397 whole entry, looked up): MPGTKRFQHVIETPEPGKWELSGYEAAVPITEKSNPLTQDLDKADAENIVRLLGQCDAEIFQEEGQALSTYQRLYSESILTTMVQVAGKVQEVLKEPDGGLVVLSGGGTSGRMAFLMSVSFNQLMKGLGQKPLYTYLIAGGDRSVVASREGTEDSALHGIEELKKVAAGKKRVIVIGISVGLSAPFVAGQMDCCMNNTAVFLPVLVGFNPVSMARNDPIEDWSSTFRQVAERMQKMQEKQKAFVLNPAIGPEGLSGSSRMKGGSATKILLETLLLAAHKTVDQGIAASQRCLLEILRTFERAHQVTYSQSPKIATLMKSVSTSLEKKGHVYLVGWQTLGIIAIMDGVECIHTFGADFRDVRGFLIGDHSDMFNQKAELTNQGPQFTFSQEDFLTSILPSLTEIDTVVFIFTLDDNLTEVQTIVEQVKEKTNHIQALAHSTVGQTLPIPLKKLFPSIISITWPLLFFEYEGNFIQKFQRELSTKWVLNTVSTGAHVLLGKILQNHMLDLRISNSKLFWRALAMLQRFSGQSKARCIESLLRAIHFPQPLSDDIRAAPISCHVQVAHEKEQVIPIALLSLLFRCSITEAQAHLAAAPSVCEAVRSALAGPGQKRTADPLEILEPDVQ
row,SMILES,"activity change, positive = activation [%]"
1,C[N+](C)(CCCCCC[N+](C)(C)CCCN1C(=O)c2cccc3cccc(c23)C1=O)CCCN1C(=O)c2cccc3cccc(c23)C1=O,4.33
2,CCCCCCCCCCCCCCCCCCNC(=O)OCC(COP(=O)([O-])OCC[n+]1ccsc1)OC (stereo not given),-4.87
3,O=C(O)/C=C/C(O)c1ccc(Cl)cc1 (stereo not given),-2.71
4,Nc1ncnc2c1ncn2[C@@H]1O[C@H](COP(=O)(O)OP(=O)(O)OP(=O)(O)OP(=O)(O)OC[C@@H]2O[C@H](n3cnc4c(N)ncnc43)[C@@H](O)[C@H]2O)[C@@H](O)[C@H]1O,-1.02
5,N[C@@H](CC(=O)O)C(=O)O,-1.21
6,Oc1ccccc1O,-13.7
7,O=c1[nH]c2cc([N+](=O)[O-])c([N+](=O)[O-])cc2[nH]c1=O,-2.12
8,Cn1cc(C2=C(c3ccc(Cl)cc3Cl)C(=O)NC2=O)c2ccccc21,-4.01
9,NC(=O)C1=CN(C2OC(COP(=O)(O)OP(=O)(O)OC[C@H]3O[C@@H](n4cnc5c(N)ncnc54)[C@H](OP(=O)(O)O)[C@@H]3O)C(O)C2O)C=CC1 (stereo not given in full),-18.6
10,CCCCCCCCCCCCCCCCCC(=O)OC(CC(=O)O)C[N+](C)(C)C (stereo not given),-0.0519
11,CCOC(=O)N1CCN(/[N+]([O-])=N/Oc2ccc([N+](=O)[O-])cc2[N+](=O)[O-])CC1,-1.66
12,C[C@@H](NC(=O)/C(C#N)=C/c1ccc(O)c(O)c1)c1ccccc1,-14.5
13,CCCCC#Cc1nc(NC)c2ncn([C@@H]3O[C@H](CO)[C@@H](O)[C@H]3O)c2n1,2.2
14,S=C(S)OC1CC2CC1C1CCCC21 (stereo not given),-1.84
15,COC1=C(OC)C(=O)c2ccccc2C1=O,-35.5
16,COC(=O)c1c(C)[nH]c(C)c1C(=O)c1ccccc1Cc1ccccc1,-8.05
17,COc1ccccc1N1CCN(CCN(C(=O)c2ccc(I)cc2)c2ccccn2)CC1,-4.29
18,O=C(/C=C/c1ccc(O)cc1)c1ccc(O)cc1O,-13.3
19,CC[C@@H](C)[C@H]1O[C@]2(CC[C@H]1C)C[C@@H]1C[C@@H](CC=C(C)[C@@H](O[C@H]3C[C@H](OC)[C@@H](O[C@H]4C[C@H](OC)[C@@H](O)[C@H](C)O4)[C@H](C)O3)[C@@H](C)C=CC=C3CO[C@@H]4[C@H](O)C(C)=C[C@@H](C(=O)O1)[C@]34O)O2,-14.7
20,O=C(O)[C@@H]1C[C@@H](C(=O)O)N1,3.12

row,SMILES,"activity change, positive = activation [%]"
1,COc1cccc(C(=O)NCCN2CCN(c3ccc(Cl)cc3)CC2)c1,-0.503
2,C#CCN1C(C)=C(C(=O)OC)C(c2cccc([N+](=O)[O-])c2)C(C(=O)OCC)=C1C (stereo not given),-1.51
3,OC[C@H]1O[C@@H](n2cnc3c(NC4CCCC4)ncnc32)[C@H](O)[C@@H]1O,-2.25
4,NC[C@@H]1O[C@H](C23CC4CC(CC(C4)C2)C3)Cc2c1ccc(O)c2O,-7.1
5,CCCCN1CCC(n2c(=O)[nH]c3ccccc32)CC1,-0.945
6,CC1OC1P(=O)(O)O (stereo not given),1.24
7,O=C(O)CC[C@@H](C(=O)O)N1C(=O)c2ccccc2C1=O,-0.811
8,C#C[C@]1(O)CC[C@H]2[C@@H]3CCC4=Cc5oncc5CC4(C)[C@H]3CCC21C (stereo not given in full),-5.63
9,CCCC1(C)C(C#N)(C#N)C1(C#N)C#N,-2.75
10,NCC1OC(O[C@H]2[C@H](O)[C@@H](OC3C(O)C(N)CC(N)C3OC3OC(CO)C(O)C(O)C3N)O[C@@H]2CO)C(N)C(O)C1O (stereo not given in full),-2.4
11,Nc1nc(Nc2ccccc2)nc2c1ncn2[C@@H]1O[C@H](CO)[C@@H](O)[C@H]1O,0.38
12,C[N+](C)(C)CCOP(=O)(O)OP(=O)([O-])OC[C@H]1O[C@@H](n2ccc(N)nc2=O)[C@H](O)[C@@H]1O,-0.277
13,COc1cc(OC)c(/C=C2/C(=O)Nc3ccccc32)c(OC)c1,-22.3
14,CC1(C)CCC=[N+]1[O-],2.52
15,CNC(=O)[C@H]1O[C@@H](n2cnc3c(NCc4cccc(I)c4)ncnc32)[C@H](O)[C@@H]1O,-2.37
16,OC[C@H]1O[C@@H](n2cnc3c(Nc4ccccc4)ncnc32)[C@H](O)[C@@H]1O,0.96
17,CN(C)c1ccc(/C=C2\C(=O)Nc3ccccc32)cc1,-0.203
18,CN1CCC[C@H]1c1cccnc1,-4.93
19,Cc1ccccc1CNc1ncnc2c1ncn2C1OC(CO)C(O)C1O (stereo not given),1.59
20,Cc1cc(NC2CCCCC2)nc(-n2nc(C)cc2C)n1,-1.82
